Activity calls are given as the source filed them. The calls were made as follows: active = hit-call score of the fitted dose curve at least 0.9, where 1 is the maximum; inactive = score below 0.9.
Experiment: ATG_NFI_CIS: Attagene CIS-FACTORIAL HepG2 Assay for human Nuclear Factor I (NFI) (AID 2282989)
Settings: HepG2 cis-regulatory reporter, NFI response element transcription; actives raise or lower the signal
Description: ATG_CIS is a cell-based, multiplexed-readout assay that uses HepG2, a human liver cell line, with measurements taken at 24 hours after chemical dosing in a 24-well plate.ATG_NFI_CIS is one of 52 assay component(s) measured or calculated from the ATG_CIS assay. It is designed to make measurements of mRNA induction, a form of inducible reporter, as detected with fluorescence intensity signals by Reverse transcription polymerase chain reaction (RT-PCR) and Capillary electrophoresis technology.Data from the assay component ATG_NFI_CIS was analyzed into 1 assay endpoint. This assay endpoint, ATG_NFI_CIS, was analyzed with bidirectional fitting relative to DMSO as the negative control and baseline of activity. Using a type of inducible reporter, measures of mRNA for gain or loss-of-signal activity can be used to understand the reporter gene at the transcription factor-level as they relate to the gene NFIA. Furthermore, this assay endpoint can be referred to as a primary readout, because this assay has produced multiple assay endpoints where this one serves a reporter gene function. To generalize the intended target to other relatable targets, this assay endpoint is annotated to the dna binding intended target family, where the subfamily is nuclear factor I.
Human liver HepG2 cells are transiently transfected with multiple reporter transcription units (MRTUs) in 6-well plates using FuGene 6 reagent (Roche; 3 ml FuGene/1 mg DNA). The MRTU constructs are regulated by a cis-regulating element (promoter). […] A major difference between the CIS and TRANS system is that in CIS activities of endogenous TFs are measured, whereas the TRANS assay evaluates changes in activities of exogenous, chimeric NR-Gal4 proteins. […] At the end of 24 hour incubation, total RNA was isolated using TriZol reagent (Invitrogen). The isolated RNA is then reverse-transcribed using oligo(dT) primer and Mo-MLV reverse transcriptase (Invitrogen) with DNAse I (Ambion) treatment for 30 min. The one-tenth of the produced cDNA was amplified by PCR using Taq DNA polymerase (Invitrogen) and two reporter sequence-specific primers. The PCR products were fluorescently labeled by primer extension with 6-arboxyfluorescein (6-FAM) 5'-labeled reporter sequence-specific primer (2 min at 95 C, 20 s at 68 C and 10 min at 72 C) and these products were digested with 5U of HpaI (New England Biolabs) for 2h at 37 C. The fragments were purified using Qiaquick PCR columns (Qiagen), analyzed on an ABI 3130xL genetic analyzer (Applied Biosystems) with peak positions identified by using a set of X-rhodamine (ROX)-labeled MapMarker1000 molecular weight standards (BioVentures). The raw capillary electrophoresis data was processed using Attagraph software (Attagene).

Row | Structure (SMILES) | outcome | AC50
1 | CCOC(=O)c1ccc(C)cc1 | inactive | 
2 | COc1ccc(C(=O)c2ccccc2)c(O)c1 | inactive | 
3 | CC(=O)c1ccccc1O | inactive | 
4 | O=C(O)CC(C(=O)O)S(=O)(=O)O (stereo not given) | inactive | 
5 | CCN(CC)c1cccc(C)c1 | inactive | 
6 | CC(C=O)c1ccccc1 (stereo not given) | inactive | 
7 | CC(=O)OCc1ccccc1 | inactive | 
8 | CC1CC(=O)CC(C)(C)C1 (stereo not given) | inactive | 
9 | C1CNCCN1 | inactive | 
10 | C=CC(C)(CCC=C(C)C)OC(=O)C=Cc1ccccc1 (stereo not given) | inactive | 
11 | Cc1c(Cl)cccc1Cl | inactive | 
12 | CC1=NN(c2ccc(S(=O)(=O)O)cc2)C(=O)C1N=Nc1ccccc1 (stereo not given) | inactive | 
13 | O=c1c(O)c(-c2ccc(O)cc2O)oc2cc(O)cc(O)c12 | inactive | 
14 | C=C(C)[C@@H]1CC=C(C)CC1 | inactive | 
15 | CCOC(=O)[C@H](O)[C@@H](O)C(=O)OCC | inactive | 
16 | O=C(O)/C=C/c1ccccc1 | inactive | 
17 | Nc1ccc(Cl)c(N)c1 | inactive | 
18 | CC(C)C(=O)OCCOc1ccccc1 | inactive | 
19 | O=C(O)c1ccc2c(c1)C(=O)OC2=O | inactive | 
20 | C=C1C[C@H]2[C@@H]3C=C(C)C4=CC(=O)CC[C@]4(C)[C@H]3CC[C@]2(C)[C@@]1(OC(C)=O)C(C)=O |  | 106 µM (active)

Row | Structure (SMILES) | outcome | AC50
21 | CC(C)(C)NC(=O)[C@H]1CC[C@H]2[C@@H]3CC[C@H]4NC(=O)C=C[C@]4(C)[C@H]3CC[C@]12C | inactive | 
22 | CCCCNS(=O)(=O)c1ccccc1 | inactive | 
23 | CC(C)COC(=O)CC(C(=O)OCC(C)C)S(=O)(=O)O (stereo not given) | inactive | 
24 | CC(c1cc(C(C)(C)C)cc(C(C)(C)C)c1O)c1cc(C(C)(C)C)cc(C(C)(C)C)c1O | inactive | 
25 | CCc1occc(=O)c1O | inactive | 
26 | C=Cc1ccc(OC(C)=O)cc1 | inactive | 
27 | N=C1C=CC(=C(c2ccc(N)cc2)c2ccc(N)cc2)C=C1 | inactive | 
28 | Nc1ccc(O)c([N+](=O)[O-])c1 | inactive | 
29 | Cc1ccc(C)c(OCCCC(C)(C)C(=O)O)c1 | inactive | 
30 | CCC1(C)C(=O)N(Cl)C(=O)N1Cl (stereo not given) |  | 60.6 µM (active)
31 | Clc1cc(Cl)c(Cl)c(Cl)c1Cl | inactive | 
32 | CN1CCN(C)CC1 | inactive | 
33 | O=S(=O)(O)c1ccc(Nc2nc(Nc3ccc(C=Cc4ccc(Nc5nc(Nc6ccc(S(=O)(=O)O)cc6)nc(N(CCO)CCO)n5)cc4S(=O)(=O)O)c(S(=O)(=O)O)c3)nc(N(CCO)CCO)n2)cc1 | inactive | 
34 | Oc1ccc(-c2ccccc2)c(Cl)c1 |  | 33.4 µM (active)
35 | CCOC(=O)OC(=O)OCC | inactive | 
36 | O=C(Oc1ccccc1)c1ccccc1C(=O)Oc1ccccc1 | inactive | 
37 | CO[Si](C)(C)OC | inactive | 
38 | CC1C(C)(C)C2=C(C(=O)CCC2)C1(C)C (stereo not given) | inactive | 
39 | O=C(Oc1ccccc1)c1ccccc1O | inactive | 
40 | COCC(=O)O | inactive | 

From PubChem BioAssay (EPA / NIEHS)
